Assay outcomes (PubChem BioAssay)
Giardia FBPA inh: inhibitors of Giardia lamblia fructose-1,6-bisphosphate aldolase. A8B2U2. purified Giardia FBPA. Potency, µM (top dose mostly 59.6 µM), for the others: at the top dose activity, negative = inhibition, hits mostly inhibitors. actives 0.71% (n = 290,000); further: potency means the concentration at half of the fitted maximal effect; on the % scale 0 is the no-effect control and ±100 the full control effect; nearly all actives have a fitted effect of over 55% in size
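Giardia FBPA (40 nM reagent) was preincubated 10 min at RT with compound (up to 57.5 uM final), then substrate plus GAPDH/TPI/NAD/arsenate coupling system with diaphorase/resazurin was added; resorufin fluorescence (525/598 nm) was read after 20 min.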
CHX counter: counter-screen hit for Shiga toxin inhibitors, cycloheximide; AID 2314; cell reporter, cycloheximide protein synthesis inhibition counterscreen; actives 12% (n = 300,000); max response, %; in the data active means max response mostly above about 13%, no sharp cut-off; inactive means mostly below about 14%; further: read at 38.3 µM for the half of the compounds with a filed dose; 0% is about no effect
Shiga toxin inh: Shiga toxin inhibition | Vero cells, Shiga toxin protein synthesis inhibition reporter | actives 9.2% (n = 290,000) | inhibition, % at 38.7 µM; in the data active means inhibition mostly above about 28%, no sharp cut-off; inactive means mostly below about 43%; further: 0% is about no effect
LmPK inhibitor: inhibitors of Leishmania mexicana pyruvate kinase; Q27686; purified LmPK, Kinase-Glo ATP luminescence, 1 h; Potency, µM (highest dose often 57.5 µM), for the others: top-dose activity change, negative = inhibition, most hits filed as inhibitors; actives 0.37% (n = 290,000); further: potency means the concentration at half of the fitted maximal effect; on the % scale 0 is the no-effect control and ±100 the full control effect
Target sequence (Q27686 whole entry, looked up): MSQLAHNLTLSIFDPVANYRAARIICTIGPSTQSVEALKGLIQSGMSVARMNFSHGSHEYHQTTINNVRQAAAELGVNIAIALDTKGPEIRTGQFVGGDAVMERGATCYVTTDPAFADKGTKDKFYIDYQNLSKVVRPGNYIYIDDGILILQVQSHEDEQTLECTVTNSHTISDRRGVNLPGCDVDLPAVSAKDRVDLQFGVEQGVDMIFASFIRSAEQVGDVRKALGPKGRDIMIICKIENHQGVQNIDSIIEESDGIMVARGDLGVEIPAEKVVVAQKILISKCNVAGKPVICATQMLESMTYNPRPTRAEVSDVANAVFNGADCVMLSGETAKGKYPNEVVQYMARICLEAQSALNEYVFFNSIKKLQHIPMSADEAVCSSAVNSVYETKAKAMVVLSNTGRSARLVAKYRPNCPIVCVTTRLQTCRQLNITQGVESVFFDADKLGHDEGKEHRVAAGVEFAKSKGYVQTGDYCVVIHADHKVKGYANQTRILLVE
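Pyruvate kinase activity monitored as ATP production (luciferase luminescence). Conditions: 0.1 nM enzyme, 0.5 mM PEP, 0.1 mM ADP, 1 h, RT; normalized against uninhibited and no-enzyme wells.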
NS1 function inh: inhibitors of influenza NS1 protein function. actives 0.4% (n = 270,000). Potency, µM (series often up to 46.1 µM), for the others: at the highest dose activity, positive = more growth; calls by dose curve; further: potency means the concentration at half of the fitted maximal effect; actives are rising curves; nearly all actives have a fitted effect of over 50% in size
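Compounds were scored for reversing the slow growth caused by influenza A NS1 in S. cerevisiae, measured by optical density at 600 nm. Assay medium contained 2% galactose at pH 6.0; NS1-free yeast of the same strain were the positive control.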
Numbers without * were called inactive; u = inconclusive; x = no result given; [ ] = remark or other dose. Sampled rows, rich in hits. Any-hit rate of the full collection: about 14%. Unless noted, the call rests on the fitted dose curve; in most records, active means well fitted curve in the direction sought with a large enough effect; inconclusive means small, poorly fitted or top-dose-only effect, or another doubt; inactive means no such curve, though single readings can be large; an effect the other way counts as inactive or inconclusive.

SMILES | Giardia FBPA inh | CHX counter | Shiga toxin inh | LmPK inhibitor | NS1 function inh
Cc1cc(Br)c(NC(=O)CN(C)CCOc2ccccc2)c(Br)c1 | -4% | 11* | 24 | -6% | -5%
CCCCCC(=O)Nc1ccc(N2CCN(CC)CC2)c(Cl)c1 | -15% | 60* | 103* | -3% | -3%
O=C(OCC(=O)N1CCN(C(=O)c2ccco2)CC1)c1ccccc1 | 0% | 29* | 78* | 4% | x
Cc1cc(C(=O)N/N=C/c2cccn2C)no1 | -1% | 10 | 18* | -5% | -2%
O=C1OCC(c2ccc(Cl)s2)=C1c1ccccc1[N+](=O)[O-] | -15% | 8 | 2 | 1% | 0%
Cc1ccc(SCC(=O)O/N=C(\N)c2cccnc2)cc1 | x | 17* | 27 | -8% | -20%
COc1cc(Cl)c(C)cc1NC(=O)COc1ccccc1[N+](=O)[O-] | 1% | -4 | -21 | 2% | 7%
COc1cccc(C(C)NC(=O)C2CCCC2)c1 (stereo unspecified) | 7% | -1 | -1 | -6% | 16%
O=c1cc(N=Nc2ccc(Cl)cc2)[nH]c(=O)[nH]1 | u | -2 | -11 | -2% | -66%
Cc1cc(NC(=O)CCl)nn1C | 1% | 6 | 24 | -6% | 6%
CC(=O)c1ccc(-n2c(-c3cc(-c4ccsc4)n[nH]3)n[nH]c2=S)cc1 | 20% | -1 | -8 | 20µM* | x
COC(=O)c1nn(-c2ccc3c(c2)OCO3)cc1O | x | 33* | 61 | 18µM* | -29%
COc1ccc(C(=O)COC(=O)CCC(=O)Nc2ccc(C(C)=O)cc2)cc1 | x | 40* | 47* | -8% | -4%
Cc1ccc(CNC(=O)[C@]2(C(F)(F)F)C[C@H](CCc3ccccc3)CCCO2)o1 | 0% | 10 | -5 | x | x
CCCCn1cnc2c([nH]c3ccccc32)c1=O | 0% | -1 | 20 | 1% | -17%
COc1ccc2c(c1)C(=O)[C@H](OC(=O)NCCc1ccc(OC)c(OC)c1)[C@@H](c1ccc(OC)c(Br)c1)O2 | -2% | x | x | x | x
CCN1C(=O)/C(=C/N2CCc3ccccc3C2)SC1=S | 20% | 16* | 31 | -1% | 2%
CCCc1cc(C(=O)NC2CCCCC2)no1 | 6% | 62* | 61* | -10% | -16%
Cc1occc1C(=O)N/N=C/C1=C(N2CCOCC2)C(=C\c2ccc(Cl)cc2)/CC1 | 0% | 24* | 13 | 5% | 14%
CCCCC[C@H](O)/C=C/C=C\C=C\[C@@H](O)C/C=C\CCCC(=O)O | 3% | x | x | x | x
O=C(Nc1ccc(Cl)cc1)c1ccc2nsnc2c1 | -15% | 35* | 97* | 10% | x
COc1cccc(OCc2cc(C(=O)N(C)CCC3CCCCO3)no2)c1 (stereo unspecified) | x | 75* | 152* | -3% | -20%
N/C(=N\OS(=O)(=O)c1ccc(Cl)cc1)c1ccccn1 | -6% | 17* | 56* | 0% | x
CC1CCCN(c2ccc([N+](=O)[O-])s2)C1 (stereo unspecified) | -30% | 16* | 12 | 4% | x
O=C1C[C@@H](O)[C@@H](O)[C@H]2[C@@H]3C(=O)N(C4CCCCC4)C(=O)[C@@H]3CC[C@H]12 | -3%[12.9 µM] | x | x | x | x
SMILES | Giardia FBPA inh | CHX counter | Shiga toxin inh | LmPK inhibitor | NS1 function inh
O=S1(=O)N=C(N2CCCC2)c2ccccc21 | 9% | 2 | 6 | 1% | 14%
CCCCOc1ncnc2c1[nH]c1ccccc12 | 10% | 22* | 37* | -5% | -98%
CC(=O)c1ccc2c(c1)OCCOCCOCCO2 | 5% | -1 | -1 | 5% | 3%
CC(C)(C)NC(=O)C(=O)N/N=C/c1cccs1 | 1% | 37* | 67* | -8% | 9%
Cc1ccccc1OCC(=O)Nc1ccc2c(c1)Cc1ccccc1-2 | 4% | 18 | -10 | 7% | 5%
Cc1nn(C(C)C(=O)NCc2ccco2)c(=O)c2nn(-c3ccccc3)c(C)c12 (stereo unspecified) | 8% | 21 | -6 | 0% | -18%
CCOC(=O)c1cnc(SCC(=O)c2ccc(Cl)cc2)nc1N | 0% | 9 | -4 | 10% | -1%
CCn1c(CSc2nnc(-c3ccncc3)n2CCOC)nc2cc(C(=O)O)ccc21 | u | -1 | -12 | -5% | x
CCCC[C@@H](NC(=O)[C@@H](Cc1cn(C(=O)OC)c2ccccc12)NC(=O)[C@H](CC(C)(C)C)NC(=O)N1[C@H](C)CCC[C@@H]1C)C(=O)O | 27% | 5 | -7 | x | x
O=C(OCC(=O)N1CCN(C(=O)c2ccco2)CC1)c1ccccc1O | -2% | 20 | 32* | -2% | 0%
COc1cccc(/C=C(\C#N)c2nc3ccccc3[nH]2)c1OCC(=O)O | -15% | 31* | 67* | 0% | 14%
Cc1c(NC(=O)CNCc2ccc3c(c2)OCO3)c(=O)n(-c2ccccc2)n1C | u | 0 | 4 | -10% | 3%
CCOc1ccc2[nH]c3c(NCCc4ccc(OC)c(OC)c4)ncnc3c2c1 | -12% | 1 | 7 | 4% | -3%
Cc1ccc(C)c(NS(=O)(=O)c2c(C)nc3sccn3c2=O)c1 | 4% | 4 | -1 | 0% | 6%
C=C1C(=O)O[C@H]2C1CC[C@@](C)(O)C13C=CC(C)(C21)C1(C3)C(=O)O[C@@H]2C3C(C)=CCC3[C@](C)(O)C[C@H](OC(C)=O)C21 (stereo partly specified) | 4% | 12* | 34* | 0% | -3%
O=C(CN(c1ccccc1)S(=O)(=O)c1ccccc1[N+](=O)[O-])N1CCCC1 | 23% | -8 | -11 | -3% | -4%
Cc1ccc(Cn2cc(/C=C/C(=O)O)c(-c3ccccc3)n2)cc1 | 9% | -2 | -18 | -1% | -48%
O=C(COc1ccccc1Cl)N1CCc2ccccc2C1 | 1% | 4 | x | -1% | -28%
COc1cc(/C=C(\C#N)c2nc3ccccc3[nH]2)ccc1Oc1ccc([N+](=O)[O-])cn1 | -8% | 23* | 18 | 0% | 16%
COc1cccc(/C=C2\SC(=S)N(CCCC(=O)N(CCO)c3ccccc3)C2=O)c1 | x | -2 | -4 | -2% | -30%
COc1ccc(-n2cnc3sc4c(c3c2=O)CCCC4)cc1 | 2% | 25 | 72* | -2% | -2%
Cc1ccsc1CCNC(=O)C1CCC(=O)N(CCc2cccc(F)c2)C1 (stereo unspecified) | x | 46* | 120* | -3% | -15%
NCCc1cnc(-c2cccc(C(F)(F)F)c2)[nH]1 | -10% | 4 | -18 | x | x
O=[N+]([O-])c1cccc(-c2cc(-c3cc(Br)ccc3O)[nH]n2)c1 | 17% | 24* | 86* | 1% | -36%
Cc1nc(C(=O)Nc2ccccc2)sc1C1(C)CC(c2cccnc2)=NO1 (stereo unspecified) | 7% | 25* | 42* | 2% | -3%
